Compound activity: PubChem, National Center for Advancing Translational Sciences (NCATS)
In the library only some 7.4% were active in any assay of this set; here they are far more common.
ELG1 genotoxic – genotoxicity induction in ELG1-luciferase HEK293T cells | Potency, µM (titrated, usually from 46 µM), for the others: at the highest dose activity change, positive = activation, usual class: activators | HEK293T ELG1-luciferase reporter, luminescence, 16 h | 330,000 tested, 1.3% active; further: % of control where 0% means no effect; nearly all actives have a fitted effect of over 60% in size
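Reporter readout depends on ELG1 protein level, which increases with genetic stress. After 16 hr compound exposure at 37 °C, luciferase activity was quantified using ONE-Glo.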
FLuc modulator – inhibits or activates purified firefly luciferase, miR-21 counter-screen; AID 588342; Potency, µM (titrated, usually from 57.5 µM), inactives show at the highest dose activity change, negative = inhibition, actives largely listed as inhibitors; 360,000 tested, 6.9% active; purified FLuc, Km substrates, luminescence inhibition; P08659;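 further: plate controls were vehicle for no effect and reference inhibitor for full effect; nearly all actives have a fitted effect of over 55% in size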
Target sequence (P08659 whole entry, looked up): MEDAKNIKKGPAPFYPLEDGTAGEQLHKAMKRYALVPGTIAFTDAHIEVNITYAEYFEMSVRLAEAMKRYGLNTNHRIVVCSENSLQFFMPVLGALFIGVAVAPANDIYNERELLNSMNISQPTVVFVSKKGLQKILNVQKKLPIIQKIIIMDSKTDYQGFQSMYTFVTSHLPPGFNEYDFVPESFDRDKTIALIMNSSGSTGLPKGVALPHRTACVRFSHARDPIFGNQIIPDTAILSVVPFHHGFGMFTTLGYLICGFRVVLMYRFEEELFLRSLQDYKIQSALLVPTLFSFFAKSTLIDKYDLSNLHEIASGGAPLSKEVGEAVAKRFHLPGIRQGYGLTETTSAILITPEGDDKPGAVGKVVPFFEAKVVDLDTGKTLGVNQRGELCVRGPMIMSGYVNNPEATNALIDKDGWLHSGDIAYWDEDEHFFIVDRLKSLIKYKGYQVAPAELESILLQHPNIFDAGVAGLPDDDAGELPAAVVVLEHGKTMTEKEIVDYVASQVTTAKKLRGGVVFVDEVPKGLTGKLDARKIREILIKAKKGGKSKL
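Purified P. pyralis luciferase, 10 nM final, with Km-level 10 uM D-luciferin and 10 uM ATP in 50 mM Tris acetate pH 7.5, 10 mM Mg acetate, 0.01% Tween-20, 0.05% BSA; 6-point qHTS titration about 60 µM downward; luminescence read.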
p53 reactivator – re-activators of mutant p53. Potency, µM (top dose mostly 92.2 µM), for the others: at the highest dose activity change, positive = activation, usual class: activators. AID 504706. H1299 p53-A138V BP100-luciferase reporter, luminescence, 24 h. 320,000 tested, 0.063% active; further: % of control where 0% means no effect; nearly all actives have a fitted effect of over 45% in size
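H1299 (p53-null), stable ts p53-A138V + BP100-Luc; 1000 cells/well, Opti-MEM/10% FBS; cpd 4 pt, 1:5; 24 h, 37 deg C, 5% CO2; detection reagent 10 min RT; luminescence.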
SMN2 splice enh – enhancers of SMN2 splice variant expression; HEK293 SMN2-luciferase splicing reporter, luminescence, 30-36 h; Potency, µM (top dose mostly 46.1 µM), for inactives: at the top dose activity change, positive = activation, actives largely listed as activators; 210,000 tested, 2.8% active; AID 1458; further: % of control where 0% means no effect; nearly all actives have a fitted effect of over 55% in size
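HEK293 cells carry an SMN2 minigene-luciferase reporter in which exon 7 inclusion puts luciferase in frame. Cells were seeded at 2000 cells/well, attached for 10-12 hours, then exposed to compounds for 30-36 hours at 37C before ONE-Glo luminescence.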
NPC1 promoter act – activates the NPC1 promoter; Huh7 NPC1 promoter luciferase reporter, 24 h; Potency, µM (top dose mostly 9.22 µM), for inactives: at the highest dose activation, most hits filed as activators; 320,000 tested, 2.4% active; further: % of control where 0% means no effect; nearly all actives have a fitted effect of over 60% in size
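Quantitative HTS used a cell-based reporter: Huh7 cells stably bearing the NPC1 promoter upstream of luciferase were treated with compounds for 24 h, and promoter activation was read as luminescence.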
Rab9 promoter act – activates the Rab9 promoter | Potency, µM (highest dose often 9.22 µM), for inactives: at the top dose activation, negative = inhibition, usual class: activators | Huh7 Rab9 promoter-luciferase reporter, luminescence, 24 h | 320,000 tested, 2.8% active; further: % of control where 0% means no effect; nearly all actives have a fitted effect of over 60% in size
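Quantitative HTS format; Huh7 Rab9-luciferase reporter cells (1500/well) receive compound 2 h post-plating, incubate 24 h at 37 °C, then get luciferase reagent for 10 min before luminescence reading.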
The depositor's hits bear a star; u = inconclusive; x = no result shown; [ ] = another dose, or the depositor's remark. The call rests on the fitted dose curve; in most records, active means well fitted curve in the direction sought with a large enough effect; inconclusive means small, poorly fitted or top-dose-only effect, or another doubt; inactive means no such curve, though single readings can be large; an effect the other way counts as inactive or inconclusive. Potency means the concentration at half of the fitted maximal effect.

SMILES	ELG1 genotoxic	FLuc modulator	p53 reactivator	SMN2 splice enh	NPC1 promoter act	Rab9 promoter act
CCOc1ccccc1NC(=O)c1ccc2c(Cl)c3c(nc2c1)CCC3	x	0.85µM*	x	22%	x	x
CC(=O)Nc1ccc(NC(=O)/C(Cl)=C/c2ccccc2)cc1	-1%	11µM*	u	-6%	23%	u
COc1ccccc1NC(=O)C1CCC(CNS(=O)(=O)c2ccc3c(c2)CC(C)N3C(C)=O)CC1 (centres undefined)	x	-4%	x	x	x	x
c1coc(-c2nc3nc4ccccc4nc3n2CC2CCCO2)c1 (centres undefined)	-10%	-14%	-3%	-13%	-3%	0%
CCC(CO)Nc1ncnc2c1cnn2-c1ccc(Cl)cc1 (centres undefined)	u	1.7µM*	13%	u	0.45µM*	0.32µM*
O=C(Cc1ccon1)c1ccc(O)cc1O	1%	4%	0%	x	4%	-5%
COC(=O)/C=C1/S/C(=N/N=C/c2ccco2)NC1=O	2%	u	-1%	x	-1%	2%
O=[N+]([O-])c1cccc(-c2nc3ccc([N+](=O)[O-])cc3[nH]2)c1	-4%	u	21%	-73%	21%	4µM*
O=C(CNC(=O)c1ccccc1)OCc1nc2ccccc2s1	u	9.5µM*	u	x	8%	7%
COc1ccccc1CCNC(=O)c1cc(-c2ccncc2)nc2ccc(Br)cc12	-9%	2%	-3%	-6%	-4%	-10%
CCCOc1ccc(-c2cnc(SCC(N)=O)nc2N)cc1	0%	-13%	5%	-24%	2%	2%
c1coc(-c2nc3nc4ccccc4nc3n2-c2ccc3c(c2)OCCO3)c1	-6%	3.8µM*	-2%	-20%	2%	15%
Cc1nnc(SCC(=O)c2ccc(Br)cc2)s1	-1%	17µM*	4%	-8%	10%	17%
COc1ccc(CCNC(=O)CS(=O)(=O)Cc2nc(-c3cccc(Cl)c3)oc2C)cc1OC	x	-12%	x	10%	x	x
Cc1ccc(-c2csc(NC(=O)C3=NN(c4ccccc4)C(=O)CC3)n2)cc1	-13%	8.5µM*	10%	-52%	-7%	-29%
COc1ccc(C(=O)NCCc2nnc3ccc(SCC(=O)Nc4ccccc4)nn23)cc1	u	3µM*	16%	x	1.6µM*	2.8µM*
COC(=O)C1CCN(c2ccc([N+](=O)[O-])cc2[N+](=O)[O-])CC1	3%	-3%	-2%	x	-4%	0%
Oc1ccc(/C=N/Nc2ccnc3cc(Cl)ccc23)c(O)c1O	28%	u	11%	x	-2%	10%
COc1ccc(/C=C/C(=O)NC(=S)NNC(=O)c2cccnc2)cc1	0%	24µM*	12%	4%	-1%	-1%
COc1cc(/C=N/Nc2ccccc2)ccc1O	u	15µM*	8%	x	4%	-1%
CCCC(=O)Nc1nc2ccc(OC)cc2s1	u	7.6µM*	u	10µM*	0.89µM*	1.8µM*
CCOC(=O)c1[nH]n(-c2ccc(Cl)cc2)c(=O)c1C	-5%	4%	-9%	2%	-2%	-4%
Cc1ccccc1CN1CCC(n2nccc2NC(=O)c2ccc3c(c2)OCO3)CC1	u	19µM*	7%	x	u	21%
Clc1cnc(N/N=C/c2ccncc2)c(Cl)c1	u	u	7%	x	20%	23%
O=C(Nc1ccc(F)c(F)c1)c1ccc2c(c1)OCO2	3.7µM*	9.5µM*	u	13%	2.5µM*	u
SMILES	ELG1 genotoxic	FLuc modulator	p53 reactivator	SMN2 splice enh	NPC1 promoter act	Rab9 promoter act
O=C(Nc1ccccc1)c1cc2ccccc2o1	u	1.2µM*	u	13µM*	2.8µM*	1.6µM*
COc1ccccc1CCC(=O)Nc1ccc2c(c1)CN(Cc1ccc(CO)o1)CC2	-7%	-10%	-8%	x	-2%	2%
O=C(c1cccs1)c1ccc(-c2cccs2)s1	u	0.3µM*	26%	u	u	0.5µM*
Cc1nc2ccccc2n1CCc1nc2c3ccccc3nc(SCc3cccc(F)c3)n2n1	x	0%	x	x	x	x
CCNc1nc(NCC)nc(N/N=C/c2ccc(N(C)C)cc2)n1	-1%	u	4%	4%	2%	-3%
COc1ccc(-c2cc(C(=O)N/N=C/c3cccnc3)c3ccccc3n2)cc1	3%	1.1µM*	2%	x	3%	24%
CCNC(=O)c1ccc(NS(=O)(=O)c2ccc3[nH]c(=O)[nH]c3c2)cc1	7.3µM*	15µM*	u	x	2.2µM*	3.5µM*
COc1cccc(/C=C/C(=O)Nc2ccccc2N2CCOCC2)c1	x	17µM*	15%	x	0%	9%
COc1cccc2sc(N(Cc3cccnc3)C(=O)C3COc4ccccc4O3)nc12 (centres undefined)	x	-6%	x	x	x	x
CCOc1ccc2[nH]cc(C(=O)NCc3ccccc3)c(=O)c2c1	-2%	-9%	u	x	-4%	-2%
Oc1cccc2ccc(/C=C/c3c(F)cccc3Cl)nc12	15µM*	3µM*	10%	25µM*	u	4µM*
COc1ccc(C(CNC(=O)c2ccc(NS(=O)(=O)c3cccc([N+](=O)[O-])c3)cc2)N2CCOCC2)cc1 (centres undefined)	2%	-1%	-8%	x	3%	6%
CCOc1ccccc1-n1cc2c(c1-c1ccc(OC)cc1)c(=O)n(C)c(=O)n2C	x	0%	x	13%	x	x
CC(=O)Nc1ccc(-c2csc(NCCc3ccccc3)n2)cc1	1%	u	18%	x	u	u
